The values that follow come from PubChem BioAssay (NCATS).

Each structure is given as a SMILES string. Records with an inconclusive call do not appear. Calls of active or inactive are those of the source. The call rests on the fitted dose curve; in most records, active means well fitted curve in the direction sought with a large enough effect in the signal ratio, with a control signal flat (not every such curve was filed as active); inconclusive means small, poorly fitted or top-dose-only effect, or a change in a side signal; inactive means no such curve, though single readings can be large or run the other way; the % refers to the signal ratio.

This experiment is described as follows: qHTS Assay for Identification of Small Molecule Inducers of Hypoxia Response (AID 2120). The conditions noted are these: hypoxia response reporter cells, beta-lactamase ratio readout; series mostly up to 104 µM. The text has this:
NIH Chemical Genomics Center [NCGC]
NIH Molecular Libraries Screening Centers Network [MLSCN]
National Institutes of Environmental Health Sciences [NIEHS]
National Toxicology Program [NTP]
Hypoxia-inducible factor-1 (HIF-1) is the major hypoxia-regulated transcription factor that controls cellular responses to low oxygen concentration. HIF-1 is composed of two subunits: hypoxia responsive HIF-1a and constitutively expressed HIF-1b, which is also known as aryl hydrocarbon receptor nuclear translocator. During hypoxic conditions, HIF-1a heterodimerizes with HIF-1b and translocates into the nucleus where the HIF-1 complex binds to the hypoxia-response element (HRE) and activates expression of target genes such as VEGF (vascular endothelial growth factor). The HIF-1 pathway is essential to normal growth and development, and is involved in the pathophysiology of cancer, inflammation, and ischemia.
Using a beta-lactamase reporter-gene under control of the hypoxia response element, a cell-based assay [CellSensor(TM) HRE-bla ME-180 developed by Invitrogen Corp.] was used to measure hypoxia-induced signaling. Library compounds were measured for their ability to induce the reporter gene activity. Compounds were screened in a titration series in 1536-well format. The inducers were identified based on the AC50 values derived from the screening data.
NCGC Assay Protocol Summary
2500 cells/5uL in Opti-MEM medium containing 0.5% dialyzed FBS, 0.1 mM NEAA, 1 mM sodium pyruvate and 10 mM HEPES was dispensed into 1536-well plates and cells were cultured at 37 degrees Celsius for 4-5 hours and then 23 nL of compounds or DMSO were delivered to each well using a pin tool. The plates were incubated at 37 degrees Celsius for 17 hours. 1 uL of CCF4-dye mixture was added to each well. After incubated at room temperature for 2.5 hours the plates were measured on an EnVision plate reader at Excitation 405nm, Emission1=460nm and Emission 2=530nm. The %Activity was determined from the ratio of 460nm/530nm.
(In general: qHTS replaces the single test concentration by a dilution series.)
In the case of `Cc1ccc2oc(=O)ccc2c1`, the result was inactive.
With `CC1CCC2CC1C2(C)C` (stereo not given), the outcome was inactive.
For the compound `O=C1OC(=O)c2cc([N+](=O)[O-])ccc21`, the result was inactive.
With `Nc1cccc(N)c1`, the outcome was inactive.
In the case of `CCNc1ccccc1` it was “inactive”; in that of `CCCCC(CC)COC(=O)CCCCC(=O)OCC(CC)CCCC` (stereo not given), “inactive”; in that of `O=P(O)(OCc1ccccc1)OCc1ccccc1`, “inactive”.
In the case of `C=CCCCCCCC=C` it was “inactive”; in that of `CC(=C/C=C/C(C)=C/C=C/C=C(C)/C=C/C=C(C)/C=C/C(=O)O)/C=C/C(=O)O`, “inactive”.
For the compound `Cc1cc(C)cc(N)c1`, the outcome was inactive.
Take `CCC(C)O` (stereo not given): the outcome was inactive.
`CCOCCO`: the outcome was inactive.
For the compound `CCCC=O`, the result was inactive.
With `CCCCCCC=O`, the outcome was inactive.
Take `CC(=O)c1ccc([N+](=O)[O-])cc1`: the result was inactive.
Consider `O=C(O)c1cccc([N+](=O)[O-])c1`, for which the outcome was inactive.
Consider `NC(=S)NNC(N)=S`, for which the result was inactive.
`Cc1cccc(Br)c1`: the result was inactive.
In the case of `C=C(C)C1CC=C(C)C(OC(C)=O)C1` (stereo not given) it was “inactive”; in that of `O=Cc1ccc(CO)o1`, “inactive”.
Take `O=Nc1ccc(NO)cc1`: the result was inactive.
Consider `O=Cc1ccc(Cl)cc1`, for which the outcome was inactive.
Under `Cc1cc(C)cc(O)c1` stands “inactive”; under `CCC(C)(C)C`, “inactive”; under `CC(O)CC(C)O` (stereo not given), “inactive”.
In the case of `C=C(C)C(=O)OCC(C)C` it was “inactive”; in that of `CN(C)CCCNCCCN`, “inactive”; in that of `CCC1CO1` (stereo not given), “inactive”.
In the case of `C=CCn1c(=O)n(CC=C)c(=O)n(CC=C)c1=O`, the outcome was inactive.
With `Cc1ccc(C)c(O)c1`, the outcome was inactive.
Turning to `NC(=O)c1cccc([N+](=O)[O-])c1`, the outcome was inactive.
As to `C=C(C)C(=O)OCCCCCCCCCC`, the outcome was inactive.
Take `CNc1ccccc1`: the outcome was inactive.
For the compound `CC(C)=C1CCC(C)CC1=O` (stereo not given), the result was inactive.
Under `CSc1ccc(C=O)cc1` stands “inactive”; under `Cc1c(N)cccc1N`, “inactive”; under `O=C1NC(=O)c2cc([N+](=O)[O-])ccc21`, “inactive”.
Regarding `CCCOCC(C)OCC(C)O` (stereo not given), the result was inactive.
As to `Clc1ccc(Cl)c(Cl)c1Cl`, the outcome was inactive.
With `Nc1nc(-c2ccccc2)cs1`, the outcome was inactive.
